# Compound activity as filed in PubChem BioAssay.
# Rows were chosen to be rich in hits. Some 19% of all compounds tested hit in one or more screens of this group.
# HT1080-NT tox = kills 2HG-producing HT-1080-NT fibrosarcoma cells; HT-1080-NT fibrosarcoma viability, CellTiter-Glo ATP luminescence, 48 h; Potency, µM (doses to about 46.1 µM), inactives show at the top dose activity, negative = less viability, hits mostly cytotoxic; 360,000 tested, 1.6% active; AID 686970;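 note: NT is the 2HG producing partner of a matched IDH1 knockdown line; potency is the fitted concentration of half-maximal effect; 0% = DMSO-treated cells and -100% = media-only wells without cells; nearly all actives have a fitted effect of over 55% in size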
#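 HT-1080-NT fibrosarcoma cells (2HG-overproducing), 750 cells/well in RPMI with 5% FBS, dosed after 2 h and incubated 48 h at 37C. CellTiter-Glo luminescence normalized to DMSO and no-cell wells; concentration-response curves fitted and classed.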
# IL1B secr inh = inhibitors of inflammasome signaling (IL-1 beta secretion) | THP-1 LPS/ATP IL-1B secretion, AlphaLISA, 16 h; stronger effect = lower value | activity change, % at 57.5 µM | 360,000 tested, 4.7% active; in the data active = activity change below about -50%; inconclusive = mostly about -30% to -49%
#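 THP-1 cells pretreated 1 hr with compounds (up to 57.5 uM final), then stimulated with LPS (250 ng/mL final) plus ATP (1.25 mM final); secreted IL-1B measured by AlphaLISA after 16 hr, decreased signal indicating inhibition.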
# DT40 TDP1 no CPT = qHTS for Inhibitors of human tyrosyl-DNA phosphodiesterase 1 (TDP1): qHTS in cells in absence of CPT | 420,000 tested, 15% active | AID 686978, 2013 | Potency, µM (series often up to 46.2 µM), inactives show top-dose activity change, negative = growth inhibition, hits mostly inhibitors | DT40 Tdp1-/- hTDP1 cells, no CPT, ATP luminescence, 48 h; note: potency is the fitted concentration of half-maximal effect; nearly all actives have a fitted effect of over 55% in size
#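 DT40 Tdp1-/-;hTDP1 cells, no CPT (DMSO vehicle only), 400 cells/well; compounds pin-transferred; ≥48 hr, 37 °C; CellTiter-Glo 30 min RT dark, luminescence read.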
# HT1080 IDH1KD tx = HT-1080 IDH1 knockdown cell toxicity (counter line); HT-1080 IDH1 knockdown viability, ATP luminescence, 48 h; Potency, µM (titrated, usually from 46.1 µM), for inactives: at the top dose activity, negative = toxicity, actives largely listed as cytotoxic; 360,000 tested, 2% active; AID 686971;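 note: potency is the fitted concentration of half-maximal effect; 0% = DMSO wells and -100% = cell-free medium wells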
#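 Using the IDH1-knockdown HT-1080 line run in the same batch and compound series as the NT line, viability after 48 h at 37 °C was determined by CellTiter-Glo luminescence and expressed as % activity.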
# TDP1 cell CPT = DT40-hTDP1 cell growth loss with CPT | Potency, µM (titrated, usually from 46.2 µM), without a hit: top-dose activity change, negative = growth inhibition, hits mostly inhibitors | 420,000 tested, 12% active | chicken DT40 Tdp1-/-;hTDP1 cells + 20 nM CPT, ATP luminescence, 48 h; note: potency is the fitted concentration of half-maximal effect; nearly all actives have a fitted effect of over 55% in size
#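 Cell growth measured by CellTiter-Glo luminescence after a minimum 48 h, 37 C compound exposure with 20 nM CPT in Tdp1-knockout DT40 cells stably expressing hTDP1, seeded 400/well; qHTS titration format.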
# The depositor's hits bear a star; u = inconclusive; x = no result shown; [ ] = remark or other dose. Unless noted, calls come from the whole dose curve; as a rule, active = well fitted curve in the direction sought with a large enough effect; inconclusive = small, poorly fitted or top-dose-only effect, or another doubt; inactive = no such curve, though single readings can be large; an effect the other way counts as inactive or inconclusive. Unless noted, % is set by controls: 0 for no effect and ±100 for the full control effect.
SMILES,HT1080-NT tox,IL1B secr inh,DT40 TDP1 no CPT,HT1080 IDH1KD tx,TDP1 cell CPT
N=c1c2c3c(sc2ncn1N)CCC3,-13%,44,-18%,-20%,2%
COc1ccc(-c2nnn(CC(=O)N(Cc3cccs3)C(C)C(=O)NC3CCCC3)n2)cc1OC (stereo not given),-28%,-15,u,u,29µM*
O=C1c2ccccc2S(=O)(=O)c2cc(C(=O)N3CCC(N4CCCC4)CC3)ccc21,-1%,-3,-7%,4%,-15%
CCOc1ccc(OC(=O)c2cn(-c3ccc(C)cc3)c(=O)c3ccccc23)cc1,x,x,16µM*,x,u
COc1ccc(OC)c(S(=O)(=O)N2CCC(C(=O)N3CCc4ccccc4C3)CC2)c1,-12%,-17,23µM*,-1%,u
CCCCc1nnc(NC(=O)C(C)Sc2nc(O)c(Cc3ccccc3)c(=O)[nH]2)s1 (stereo not given),1%,40,0%,3%,-2%
COc1ccccc1NC(=O)Nc1ccnn1C1CCN(C(=O)C2CCOC2)CC1 (stereo not given),-1%,18,-5%,-1%,-2%
Cn1cccc1Cc1nnc(SCC(=O)NCc2ccccc2)n1-c1ccc(F)cc1,2%,u,u,10%,16µM*
CC(=O)NCCNc1nc2cc(-c3ccsc3)sc2c(=O)n1C,2%,33,-13%,17%,-22%
CC[C@]1(C(=O)OC)[C@H]2C(=O)N(C)C(=O)[C@H]2[C@H]2CN=C(SC)N21,6%,18,-4%,4%,4%
O=C(C1CCC1)N1CCN(c2ccc(Cl)cc2)CC1,10%,-11,u,6%,-7%
O=C(COC(=O)c1n[nH]c(=O)c2ccccc12)NC1CCCCC1,1%[9.24 µM],-4,22%,-7%,-3%
Cc1cccc(Nc2nc(-c3ccc(F)cc3)cs2)n1,-3%,-22,u,-15%,12µM*
CCCCN(CCCC)CCNC(=O)c1cn(CC)c2ccc(S(=O)(=O)N3CCc4ccccc4C3)cc2c1=O,0%,0,23µM*,5%,21µM*
CCn1c(O)c(N=NC(=O)c2ccc(CSc3nncn3C)cc2)c2ccccc21,-7%,0,15µM*,1%,u
Cc1cccc(NC(=O)Cn2nnc(C(=O)NCc3cccs3)c2N)c1C,-18%,0,u,-14%,0%
CC(=O)Nc1ccccc1C(=O)N1CCN(c2cccc(C)c2C)CC1,-4%,-27,1%,11%,-28%
COc1ccccc1-c1ccc(SCC(=O)NCCc2ccccc2)nn1,-1%,-14,23µM*,7%,u
COc1cccc(N2CCN(C(=O)C3CCC(CNS(=O)(=O)c4ccc(Br)s4)CC3)CC2)c1 (stereo not given),x,x,6.5µM*,x,7.3µM*
CN1CCN(c2oc(-c3ccccc3)nc2S(=O)(=O)c2ccc(Br)cc2)CC1,-19%,u,u,-5%,16µM*
O=[N+]([O-])c1ccc2nc(-c3ccccc3)n(OCc3ccc(Cl)cc3)c2c1,-24%,4,9.2µM*,-17%,15µM*
COCCn1c(SCC(=O)NC(=O)NCc2ccccc2)nc2ccccc21,-4%,-21,u,-9%,u
Cc1cccc(N2CCN(C(=O)c3cc(=O)[nH]c4ccccc34)CC2)c1C,7%,0,-14%,-3%,u
COc1ccc(CC(N)c2csc(Nc3cc(NCc4ccco4)ncn3)n2)cc1 (stereo not given),u,-51*,13µM*,u,u
O=C(Cn1ccc2ccccc2c1=O)NCC(=O)N1CCN(c2ccccc2F)CC1,-1%,0,-14%,-11%,5%
SMILES,HT1080-NT tox,IL1B secr inh,DT40 TDP1 no CPT,HT1080 IDH1KD tx,TDP1 cell CPT
CC(NC(=O)c1ccccc1)C(=O)NNC(=O)c1ccccc1Cl (stereo not given),1%,8,4%,11%,-2%
COC(=O)c1ccc(C23CC4(C2)[C@H](CN(Cc2ccc(-c5ccccc5)cc2)[C@@H]4c2ccccc2)C3c2ccc(Cl)nc2)cc1 (stereo not given in full),2%,5,-13%,3%,-1%
Cc1ccc(S(=O)(=O)N2CCC(c3ccncc3)CC2)c(C)c1,x,x,10µM*,x,21µM*
COc1cccc(C(C)NC(=O)c2c(F)cccc2Cl)c1 (stereo not given),0%,-2,-12%,12%,2%
Cc1ccc(S(=O)(=O)N2Cc3ccccc3CC2C(=O)NC(C)(C)C)cc1 (stereo not given),5%,-6,-12%,6%,-25%
CCc1ccc(CN2CCC(C(=O)Nc3ccc(Oc4ccccc4)nc3)CC2)o1,0%,-28,23µM*,u,16µM*
COc1cc(=O)n2c(c1C(=O)NC(C)c1ccco1)CCN(Cc1cc3ccccc3o1)CC2 (stereo not given),x,x,-6%,x,0%[9.04 µM]
O=C(CSC1=NCCN1)NC12CC3CC(CC(C3)C1)C2,-13%,-100*,15µM*,-21%,26µM*
COc1cc(CN(C(=O)c2cccc(C)c2)c2ccccn2)cc(OC)c1OC,x,x,13µM*,x,13µM*
O=C(NCc1ccccc1)C1CCN(c2ncnc3c2nc2n3CCCCC2)CC1,x,x,-9%,x,-2%
COc1ccc(C=O)cc1COc1ccc([N+](=O)[O-])c(C)c1,u,15,21µM*,u,16µM*
Cc1ccc(-c2ccc(/C=N\NC(=O)C3C(=O)NCC3c3ccccc3)o2)cc1Cl (stereo not given),u,-55*,u,u,u
O=C(COc1ccc(F)cc1)Nc1nc(-c2cccnc2)cs1,10%,6,u,4%,u
O=C(CSc1nc2ccccc2s1)N/N=C/c1ccc(C(=O)O)cc1,0%,15,u,1%,-9%
COc1ccc2c(c1)c1c(c(=O)n(-c3ccccc3)c(=O)n1CC(=O)NCCC1=CCCCC1)n2C,x,x,-1%,x,-20%
